# Bioassay records from PubChem BioAssay.
# Most compounds without a hit are left out; they make up all but 12% or so of the library.
# TDP1 block – qHTS Assay for Inhibitors of Tyrosyl-DNA Phosphodiesterase (TDP1); Tyrosyl-DNA phosphodiesterase 1 (Homo sapiens), Q9NUW8; recombinant TDP1, AlphaScreen DNA substrate cleavage; Potency, µM (series often up to 130 µM), actives largely listed as inhibitors; 350,000 compounds, 0.28% hits; AID 485290, 2010; also: nearly all actives have a fitted effect of over 40% in size
#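 Compounds were preincubated with Tdp1 (1 nM final) for 15 min at room temperature before substrate (15 nM final) started a 5 min reaction; beads (10 ug/ml final) were then added for 10 min before AlphaScreen detection.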
# HP1b chromo inh – HTS for Inhibitors of HP1-beta Chromodomain Interactions with Methylated Histone Tails; Chromobox protein homolog 1 (Homo sapiens), P83916; AlphaScreen HP1-beta / biotin-H3K9me3 peptide binding; Potency, µM (titrated, usually from 114 µM), most hits filed as inhibitors; 390,000 compounds, 0.56% hits; AID 540317, 2011; also: nearly all actives have a fitted effect of over 70% in size
#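 HP1-beta protein (50 nM final) preincubated 30 min at room temperature with biotinylated H3(1-18)K9me3 peptide (50 nM) in PBS pH 7.4, 0.01% Tween-20, then compound added for 30 min. AlphaScreen streptavidin donor/nickel chelate acceptor beads (10 ug/mL final), 30 min dark, luminescence read.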
# G9a inh – qHTS Assay for Inhibitors of Histone Lysine Methyltransferase G9a; AID 504332, 2011; 350,000 compounds, 8.8% hits; Histone-lysine N-methyltransferase EHMT2 (Homo sapiens), Q96KQ7; Potency, µM (highest dose often 102 µM), hits mostly inhibitors; G9a H3K9 monomethylation, AlphaScreen, 2 h; also: nearly all actives have a fitted effect of over 75% in size
#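 Chemiluminescent proximity detection of H3K9 monomethylation, read after 10 min bead incubation in the dark. Reaction: 20 nM G9a, 500 nM biotin-H3K9 peptide, 20 uM SAM cofactor, 2 h, room temperature, following 15 min enzyme-compound preincubation.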
# Sfp PPTase inh – qHTS Assay for Inhibitors of Bacillus subtilis Sfp phosphopantetheinyl transferase (PPTase); Potency, µM, hits mostly inhibitors; 310,000 compounds, 3.5% hits; Biochemical Sfp PPTase activity, qHTS; AID 1490, 2009; 4'-phosphopantetheinyl transferase ffp (Bacillus subtilis), Q9F4F7;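 also: the enzyme is Sfp with the accession as filed and its product quenches rhodamine fluorescence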
#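 Step 1, compound plus 15 nM Sfp-PPTase, 15 min, room temperature. Step 2, add rhodamine-CoA (5 uM) and BHQ-2-YbbR (12.5 uM). Step 3, read 525/598 nm fluorescence at 0 and 30 min.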
# BAZ2B inh – qHTS Assay for Inhibitors of BAZ2B; Bromodomain adjacent to zinc finger domain protein 2B (Homo sapiens), Q9UIF8; AlphaScreen BAZ2B-H3K14Ac peptide displacement; Potency, µM (titrated, usually from 114 µM), hits mostly inhibitors; 360,000 compounds, 4.4% hits; AID 504333, 2011; also: nearly all actives have a fitted effect of over 60% in size
#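 Multi-concentration screen (max 110 uM) measuring displacement of acetylated histone H3 peptide from BAZ2B by AlphaScreen, using 50 nM protein, 50 nM peptide and 10 ug/mL streptavidin donor plus Ni-chelate acceptor beads.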
# JMJD2A Tudor inh – qHTS Assay for Inhibitors of JMJD2A-Tudor Domain; AlphaScreen JMJD2A-Tudor / H3K4me3 peptide binding; AID 504339, 2011; Lysine-specific demethylase 4A (Homo sapiens), O75164; Potency, µM (highest dose often 114 µM), actives largely listed as inhibitors; 390,000 compounds, 4.4% hits; also: nearly all actives have a fitted effect of over 50% in size
# Target sequence (O75164 whole entry, looked up, the tested form may be a part): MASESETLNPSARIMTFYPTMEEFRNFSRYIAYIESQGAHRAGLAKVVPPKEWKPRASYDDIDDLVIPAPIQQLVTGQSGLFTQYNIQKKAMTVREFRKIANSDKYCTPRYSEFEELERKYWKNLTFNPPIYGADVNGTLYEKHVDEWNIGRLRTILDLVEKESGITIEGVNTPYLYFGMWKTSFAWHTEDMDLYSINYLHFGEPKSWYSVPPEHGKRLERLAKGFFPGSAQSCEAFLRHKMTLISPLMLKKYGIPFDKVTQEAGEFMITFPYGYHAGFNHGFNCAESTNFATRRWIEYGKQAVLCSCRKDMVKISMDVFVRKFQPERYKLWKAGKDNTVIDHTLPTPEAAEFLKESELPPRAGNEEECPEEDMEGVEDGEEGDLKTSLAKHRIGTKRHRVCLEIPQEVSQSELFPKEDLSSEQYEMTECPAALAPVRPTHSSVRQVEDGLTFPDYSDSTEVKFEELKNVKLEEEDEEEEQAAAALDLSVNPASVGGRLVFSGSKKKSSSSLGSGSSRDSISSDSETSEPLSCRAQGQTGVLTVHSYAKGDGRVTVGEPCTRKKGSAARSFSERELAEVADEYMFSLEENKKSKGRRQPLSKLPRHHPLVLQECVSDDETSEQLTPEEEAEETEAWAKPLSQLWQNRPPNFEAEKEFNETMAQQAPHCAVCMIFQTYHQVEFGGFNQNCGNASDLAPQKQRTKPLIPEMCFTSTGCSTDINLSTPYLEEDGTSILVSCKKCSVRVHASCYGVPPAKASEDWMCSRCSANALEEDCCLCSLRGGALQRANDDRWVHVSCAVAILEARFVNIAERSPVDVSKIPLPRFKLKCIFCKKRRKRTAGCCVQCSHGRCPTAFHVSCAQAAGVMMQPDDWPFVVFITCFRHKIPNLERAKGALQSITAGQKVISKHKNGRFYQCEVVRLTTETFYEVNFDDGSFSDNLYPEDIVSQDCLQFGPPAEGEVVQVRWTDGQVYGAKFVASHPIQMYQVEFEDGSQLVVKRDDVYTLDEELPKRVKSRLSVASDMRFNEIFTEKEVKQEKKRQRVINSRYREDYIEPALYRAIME
# Numbers stand for hits; - = inactive; ? = inconclusive; . = no result shown; [ ] = dose if it differs, or a comment. Calls follow the shape of the dose curve; as a rule, active = well fitted curve in the direction sought with a large enough effect; inconclusive = small, poorly fitted or top-dose-only effect, or another doubt; inactive = no such curve, though single readings can be large; an effect the other way counts as inactive or inconclusive.
SMILES,TDP1 block,HP1b chromo inh,G9a inh,Sfp PPTase inh,BAZ2B inh,JMJD2A Tudor inh
Cc1ccc(CN2CCN(/N=C\c3cccc([N+](=O)[O-])c3)CC2)cc1,-,35.5µM,28.2µM,-,28.2µM,44.7µM
Nc1c(S(=O)(=O)O)cc(Nc2ccc(Nc3nc(Cl)nc(Nc4ccc(S(=O)(=O)O)cc4)n3)c(S(=O)(=O)O)c2)c2c1C(=O)c1ccccc1C2=O,-,.,1µM,.,.,.
O=C/C(=C\Nc1ccccn1)c1nc2ccccc2o1,-,-,-,-,79.4µM,39.8µM
CCCC/C(C)=N/NC(=O)CN(c1ccc(Br)cc1)S(=O)(=O)c1ccccc1,-,-,-,-,-,-
CNC(=O)c1ccc(NC(=O)Cc2ccc(S(=O)(=O)N3CCOCC3)s2)cc1,-,-,44.7µM,.,-,-
Cc1ccc(S(=O)(=O)N(C)C)cc1NC(=S)NNC(=O)C(N)=O,-,-,45µM,-,-,-[11.4 µM]
Cc1cccc(C(=O)N/N=C/c2ccoc2)c1,28µM,-,-,-,50µM,-
Cc1cc(C)c2c(N)c(C(=O)N3CCCCCC3)sc2n1,-,-,?,35.5µM,?,35.5µM
O=C1CC(c2ccco2)c2ccc3ccccc3c2N1 (centres undefined),-,-,50µM,-,50µM,?
COC(=O)c1cccnc1NC(=S)NNC(=O)c1ccncc1,-,-,?,10µM,-,-
CCOc1ccc(/C=N/NC(=O)C(=O)N2CCCCCC2)c2ccccc12,-,-,-,-,71µM,-
CCOC(=O)c1[nH]c2ccc(OC)cc2c1NC(=O)c1ccccc1C(=O)O,.,-,44.7µM,?,-,-
O=C(c1ccc(Cl)cc1)N1CCN(c2ccc(F)cc2)CC1,-,-,-,-,-,-
CN=c1scc(C)n1/N=C/c1ccc(O)cc1O,-,-,-,-,39.8µM,?
COC(=O)c1ccc(NC(=O)C2CCN(C(=O)c3ccc(F)cc3)CC2)cc1,.,-,-,.,-,-
CSc1ccc(Cl)c(C(=O)OCC(=O)N(C)CCC#N)c1,-,-,-,-,-,-
Cc1ccc(C)c(Nc2nnc(-c3ccc(C)c(S(=O)(=O)N4CCN(C)CC4)c3)c3ccccc23)c1,.,-,13µM,.,?,?
CCOC(=O)c1c(NC(=O)c2cc(-c3ccccc3)on2)sc2c1CCCC2,-,-,-,.,-,-
CN1/C(=C\C(=O)c2cccnc2)Sc2ccccc21,-,-,28µM,22µM,-,-
CCN1CCN(C(=O)NC(c2ccc(C)c(F)c2)C(Cl)Cl)CC1 (centres undefined),-,-,?,-,-,-
Cc1cc(C(=O)O)cc(S(=O)(=O)NNC(=O)c2cccs2)c1C,.,-,-,-,-,-
CCOC(=O)c1c(C)oc2nc(C)nc(NCCc3ccc(S(N)(=O)=O)cc3)c12,-,-,-,.,-,-
Cc1[nH]n(-c2ccccc2)c(=O)c1N=Nc1c(O)cc(S(=O)(=O)N(C)C)c2ccccc12,.,18µM,3.5µM,.,7.9µM,20µM
CCNC(=S)NNC(=O)c1cc(-c2cccnc2)nc2ccccc12,-,-,45µM,-,-,-
CCc1nc2cc3sc(CC)nc3cc2s1,-,-,?,-,-,-
SMILES,TDP1 block,HP1b chromo inh,G9a inh,Sfp PPTase inh,BAZ2B inh,JMJD2A Tudor inh
CCn1c(=O)c(C(=O)NCc2cccnc2)c(O)c2ccccc21,-,-,-,-,-,39.8µM
CCCn1c(N)c(C(=O)CSc2nc(N)cc(=O)[nH]2)c(=O)n(C)c1=O,-,-,-[12.7 µM],.,-,-
COc1ccc(C(=O)NC(=S)NNC(=O)c2ccc(NC(C)=O)cc2)cc1Br,-,-,40µM,-,-,-
COc1ccc(NS(=O)(=O)c2ccc3c(c2)[C@H]2C=CC[C@H]2[C@@H](c2ccc(C(=O)O)cc2)N3)cc1,.,35µM,25µM,-,40µM,45µM
CC(OC(=O)c1cccc(Cl)c1)C(=O)NC1CCCCC1C (centres undefined),-,-,-,-,-,-
CN(C)CCCNC(=S)NCC(c1ccc(Cl)cc1Cl)c1c[nH]c2ccccc12 (centres undefined),-,-,?,50.1µM,?,?
CN(C)c1ccc(CC(=O)c2nc3ccccc3s2)cc1,-,?,?,?,39.8µM,17.8µM
COc1ccccc1CCNC(=O)Cc1c(C)c2cc3c(C(C)(C)C)coc3c(C)c2oc1=O,-,-,-,.,-,-
CN(Cc1nc2ccccc2n1C)S(=O)(=O)c1ccc(F)cc1,-,-,-,-,-,-
C=CCc1cc(CN2CC(C)OC(C)C2)c(O)c(OC)c1 (centres undefined),.,-,.,.,.,-
O=C(C1=C(O)C(=O)N(CCN2CCOCC2)C1c1cccc(Br)c1)c1cccs1 (centres undefined),.,-,56µM,-,-,-
CCN(CC)CCN1C(=O)C(=O)/C(=C(/O)c2cnn(-c3ccccc3)c2C)C1c1cccnc1 (centres undefined),-,-,-[12.7 µM],-,-,-
COc1cc(OC)c(C(=O)Nc2cc(S(=O)(=O)N3CCOCC3)ccc2N2CCN(C)CC2)cc1OC,.,-,.,.,.,-
O=C(COC(=O)CN1C(=O)COc2ccccc21)NCc1ccc(F)cc1,-,-,-[0.501 µM],.,-,-
O=C(N/N=C/c1ccc2ncccc2c1)c1ccco1,-,-,14µM,-,-,79µM
Cc1cccc(Nc2nn3c(=O)c4cc5c(cc4nc3s2)OCO5)c1,.,-,?,.,-,-
Cc1ccc(-c2ccc(/C=C3/NC(=O)NC3=O)o2)cc1[N+](=O)[O-],-,-,?,?,-,-
CC(C)Oc1ccc(CNC(=O)c2cnc3sc(N4CCCC4)nn3c2=O)cc1,-,-,-,.,-,-
N=C(N)SCc1nc2ccccc2c(=O)n1-c1ccccc1,-,-,44.7µM,50.1µM,-,?
COc1ccc(Nc2ncnc3onc(-c4ccc(Cl)cc4)c23)cc1Cl,-,-,-,.,-,-
Cc1ccc(-n2c(-c3cc(-c4ccco4)[nH]n3)n[nH]c2=S)c(Br)c1,-,-,5.62µM,50.1µM,?,-
CC(C)c1nnc(NC(=O)CCC(=O)N2CCN(c3ccccc3F)CC2)s1,-,-,-,-,-,-
O=C(O)c1ccc(/C=C/c2ccc3cccc(O)c3n2)cc1,-,-,?,40µM,-,-
